FLuc counter: inhibits or activates purified firefly luciferase, miR-21 counter-screen; purified FLuc, Km substrates, luminescence inhibition; Potency, µM (highest dose often 57.5 µM), actives largely listed as inhibitors; 6.9% of 360,000 active; further: nearly all actives have a fitted effect of over 55% in size
Target sequence (P08659 whole entry, looked up): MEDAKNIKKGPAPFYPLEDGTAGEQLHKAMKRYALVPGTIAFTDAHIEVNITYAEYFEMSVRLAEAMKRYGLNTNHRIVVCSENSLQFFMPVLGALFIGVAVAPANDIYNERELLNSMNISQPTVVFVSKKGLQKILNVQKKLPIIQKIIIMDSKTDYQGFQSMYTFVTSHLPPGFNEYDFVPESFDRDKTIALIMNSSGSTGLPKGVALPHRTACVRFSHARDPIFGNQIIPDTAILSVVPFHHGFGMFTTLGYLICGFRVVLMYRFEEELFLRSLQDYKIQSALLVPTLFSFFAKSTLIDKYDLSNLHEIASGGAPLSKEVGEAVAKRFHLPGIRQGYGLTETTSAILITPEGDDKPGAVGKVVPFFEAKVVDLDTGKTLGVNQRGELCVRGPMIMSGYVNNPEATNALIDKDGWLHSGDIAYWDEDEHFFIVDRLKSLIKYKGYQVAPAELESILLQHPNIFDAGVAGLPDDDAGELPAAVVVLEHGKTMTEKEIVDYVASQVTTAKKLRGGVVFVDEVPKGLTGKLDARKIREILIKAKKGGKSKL
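Purified P. pyralis luciferase, 10 nM final, with Km-level 10 uM D-luciferin and 10 uM ATP in 50 mM Tris acetate pH 7.5, 10 mM Mg acetate, 0.01% Tween-20, 0.05% BSA; 6-point qHTS titration about 60 µM downward; luminescence read.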
SMN2 splice up: SMN2 splice variant enhancement; HEK293 SMN2-luciferase splicing reporter, luminescence, 30-36 h; Potency, µM (series often up to 46.1 µM), actives largely listed as activators; 2.8% of 210,000 active; AID 1458; further: nearly all actives have a fitted effect of over 55% in size
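qHTS luciferase splicing reporter: luminescence rises when SMN2 exon 7 is included in transfected HEK293 cells. Compound exposure lasted 30-36 h at 37C, with 4.5 mM final sodium butyrate as control, followed by a ONE-Glo read.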
ELG1 DNA repair: inhibitors of ELG1-dependent DNA repair in HEK293T cells. Potency, µM (titrated, usually from 46.1 µM), most hits filed as inhibitors. HEK293T ELG1-luciferase reporter, luminescence, 16 h; DNA damage induced by 5-fluorouridine. 2.3% of 330,000 active; further: nearly all actives have a fitted effect of over 55% in size
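Step one: seed 2,000 cells per well. Step two: pin-transfer compound or DMSO alongside 5-fluorouridine. Step three: incubate 16 hr, 37 °C, 5% CO2. Step four: add ONE-Glo, wait 30 min, read luminescence.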
ELG1 genotox: inducers of genotoxicity in HEK293T ELG1-luciferase cells; AID 504466; HEK293T ELG1-luciferase reporter, luminescence, 16 h; Potency, µM (doses to about 46 µM), hits mostly activators; 1.3% of 330,000 active; further: nearly all actives have a fitted effect of over 60% in size
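ELG1-luciferase HEK293T cells, 2,000/well; compound pinned in; 16 hr, 37 °C, 5% CO2; ONE-Glo, 30 min RT; luminescence on CCD imager.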
Rab9 promoter act: activates the Rab9 promoter | Huh7 Rab9 promoter-luciferase reporter, luminescence, 24 h | Potency, µM (top dose mostly 9.22 µM), hits mostly activators | 2.8% of 320,000 active; further: nearly all actives have a fitted effect of over 60% in size
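Stable Rab9-luc Huh7, 1500 cells/well, 2 h settle; cmpd in DMSO, 24 h, 37 °C/5% CO2; luciferase reagent 10 min RT; luminescence.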
NPC1 prom act: activates the NPC1 promoter | Huh7 NPC1 promoter luciferase reporter, 24 h | Potency, µM (series often up to 9.22 µM), usual class: activators | 2.4% of 320,000 active; further: nearly all actives have a fitted effect of over 60% in size
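Stably transfected Huh7 (NPC1 promoter→luciferase), 1500 cells/well in Opti-MEM + 10% FBS, 2 h settle, then compound 24 h at 37 °C. Luminescence after 10 min with Amplite reagent.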
Large screens that a line does not name were inactive. Rows were chosen to be rich in hits. Some 9.4% of all compounds tested hit in one or more screens of this group. The call rests on the fitted dose curve; in most records, active means well fitted curve in the direction sought with a large enough effect; inconclusive means small, poorly fitted or top-dose-only effect, or another doubt; inactive means no such curve, though single readings can be large; an effect the other way counts as inactive or inconclusive.

CC1=C(c2ccc(C)cc2)[N+](=O)C(C)(C)N1[O-]	FLuc counter 9.5µM, ELG1 DNA repair inconclusive, ELG1 genotox inconclusive, Rab9 promoter act 4µM (no result: SMN2 splice up)
CC(C)(C)c1ccc(C(=O)NC(Cc2c[nH]c3ccccc23)C(=O)OCC(=O)c2ccc(Cl)cc2)cc1 (stereo not given)	none (no result: SMN2 splice up, ELG1 DNA repair, ELG1 genotox, Rab9 promoter act, NPC1 prom act)
COc1ccccc1NC(=O)c1cc2c([nH]c1=O)CC(C)(C)CC2=O	none (no result: ELG1 DNA repair, ELG1 genotox, Rab9 promoter act, NPC1 prom act)
CCN(c1ccccc1)S(=O)(=O)c1ccc(Cl)c(NC(=O)Nc2ccc(Cl)cc2C#N)c1	FLuc counter inconclusive
CC(=O)Nc1ccc2nc(NC(=O)CCc3ccccc3)sc2c1	Rab9 promoter act inconclusive
CN1CCN(Cc2nc3ccccc3c(=O)n2Cc2nc(-c3cccc([N+](=O)[O-])c3)cs2)CC1	ELG1 DNA repair inconclusive (no result: SMN2 splice up)
NC(=NCc1ccc(Cl)cc1Cl)NC(=O)c1nc(Cl)c(N)nc1N	none (no result: FLuc counter, ELG1 DNA repair, ELG1 genotox, Rab9 promoter act, NPC1 prom act)
CC(C)(C)CC(=O)Nc1nnc(-c2cccs2)s1	SMN2 splice up 12.6µM, ELG1 DNA repair inconclusive, Rab9 promoter act 3.16µM, NPC1 prom act 3.16µM
O=C(CSc1n[nH]c(-c2ccccc2Cl)n1)N1CCN(c2ccccc2)CC1	none (no result: SMN2 splice up, ELG1 DNA repair, ELG1 genotox, Rab9 promoter act, NPC1 prom act)
CC(C)Oc1ccc(CNC(=O)c2ccc3c(c2)nc2n3CCCCC2)cc1	FLuc counter 9.5µM (no result: SMN2 splice up, ELG1 DNA repair, ELG1 genotox, Rab9 promoter act, NPC1 prom act)
Cc1ccccc1CNC(=O)CN1C(=O)C2CCCCN2c2ccc(C(=O)N3CCCC3)cc21 (stereo not given)	none (no result: SMN2 splice up, ELG1 DNA repair, ELG1 genotox, Rab9 promoter act, NPC1 prom act)
COc1cc(/C=N/NC(=O)CSc2ccccn2)ccc1O	FLuc counter inconclusive, ELG1 DNA repair inconclusive (no result: SMN2 splice up)
O=C1c2ccccc2C(=O)N1C[C@]1(C(=O)O)NCCS1(=O)=O	none (no result: FLuc counter, ELG1 DNA repair, ELG1 genotox, Rab9 promoter act, NPC1 prom act)
CCOc1ccc(NC(=O)Nc2cc3c(cc2N2CCCCC2)n(C)c(=O)n3C)cc1	none (no result: ELG1 DNA repair, ELG1 genotox, Rab9 promoter act, NPC1 prom act)
COc1ccc([C@@H]2[C@@H](C(=O)C(C)(C)C)N3N=Cc4ccccc4[C@@H]3C23C(=O)OC(C)(C)OC3=O)cc1OC	none
N/C(=N\OC(=O)Cc1ccccc1)c1ccccn1	FLuc counter 16.9µM, ELG1 DNA repair inconclusive
COc1cccc(/C=C/C(=O)OCC(=O)c2c[nH]c3ccccc23)c1	ELG1 DNA repair inconclusive (no result: SMN2 splice up)
CCOC(=O)c1ccc(N2C(=O)c3[nH]nc(-c4ccc(C)cc4)c3C2c2ccc(O)c(OCC)c2)cc1 (stereo not given)	none (no result: ELG1 DNA repair, ELG1 genotox, Rab9 promoter act, NPC1 prom act)
O=c1oc2ccccc2cc1-c1cn2cccnc2n1	FLuc counter 4.26µM, SMN2 splice up 4.47µM, ELG1 DNA repair inconclusive, ELG1 genotox inconclusive, Rab9 promoter act 0.562µM, NPC1 prom act 1µM
O=C(CSc1nnc(NC(=O)c2ccco2)s1)Nc1ccccc1Br	none (no result: SMN2 splice up)
CCN1CCN(c2nc(C)nc3c2sc(=S)n3C)CC1	none
O=c1c(NCCc2ccc(Cl)cc2)nccn1-c1ccccc1	none (no result: SMN2 splice up, ELG1 DNA repair, ELG1 genotox, Rab9 promoter act, NPC1 prom act)
COc1ccc(/C=C2\CN(Cc3ccccc3)C/C(=C\c3ccc(OC)c(O)c3)C2=O)cc1O	ELG1 DNA repair inconclusive (no result: SMN2 splice up)
Cc1ccc(C(=O)/C=C/c2ccc(Br)cc2)o1	FLuc counter 2.4µM, ELG1 DNA repair inconclusive
O=C(/C=C\NCC(=O)c1ccccc1)c1ccc(F)cc1	FLuc counter 13µM
COCCNC(=O)Cn1cc(/C=N/NC(=O)c2ccc(Oc3ccc(O)cc3)cc2)c2ccccc21	FLuc counter 11µM, ELG1 DNA repair inconclusive
COc1ccc(-c2nnn(Cc3ccccc3F)n2)cc1	FLuc counter 10.7µM, SMN2 splice up 15.8µM, ELG1 DNA repair inconclusive, ELG1 genotox inconclusive, Rab9 promoter act 3.16µM, NPC1 prom act 3.55µM
C/C(=N\Nc1cccc2cccnc12)c1ccc[nH]1	FLuc counter 1.1µM, SMN2 splice up 11µM, ELG1 DNA repair inconclusive, Rab9 promoter act 1.4µM, NPC1 prom act inconclusive
CNc1ccccc(-c2ccc3ccccc3n2)c1=O	FLuc counter 9.5µM, SMN2 splice up 11µM, ELG1 DNA repair inconclusive, ELG1 genotox inconclusive, Rab9 promoter act 3.5µM, NPC1 prom act inconclusive
COc1ccccc1N1CCN(c2ncnc3sc(C(=O)NCC4CCCO4)c(C)c23)CC1 (stereo not given)	ELG1 DNA repair 9.2µM (no result: SMN2 splice up)
COc1ccc(C2CC(=O)c3cc(-c4nc(-c5cccc(Cl)c5)cs4)c(=O)[nH]c3C2)cc1OC (stereo not given)	none (no result: ELG1 DNA repair, ELG1 genotox, Rab9 promoter act, NPC1 prom act)
COc1ccc(CNc2nc(-c3ccccc3)nn2S(=O)(=O)c2ccccc2)cc1	none (no result: ELG1 DNA repair, ELG1 genotox, Rab9 promoter act, NPC1 prom act)
Cc1ccc(NC(=O)c2cc(-n3cnnc3)ccc2Cl)c(C)c1	none
Cn1cc(Br)c(C(=O)Nc2sc3c(c2C(N)=O)CCC3)n1	FLuc counter 11µM, ELG1 DNA repair inconclusive
